Results published in PubChem BioAssay (NCATS).
Several values for one entry are separate records, joined by “and”; a condition that tells them apart may be missing. Identical values can stand only once. Inconclusive results are not listed. Activity calls are given as the source filed them. Unless noted, calls come from the whole dose curve; as a rule, active = well fitted curve in either direction with a large enough effect (not every such curve was filed as active); inconclusive = small, poorly fitted or top-dose-only effect, or another doubt; inactive = flat fitted curve, though single readings scatter.

Key:
[1] = Cell Viability - BJ (AID 421; calls by dose curve;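 note: potency is the fitted concentration of half-maximal effect; cells exposed to compound for 40 hours at 37 °C before readout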); settings: BJ fibroblast viability, qHTS
How it was run: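 Quantitative HTS: ATP depletion in BJ cells after 40 hr compound exposure in complete culture medium, detected with CellTiter-Glo; AC50 from standard Hill fits.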

[2] = Cell Viability - Jurkat (AID 426;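 active = dose-dependent loss of cell ATP signal giving a full or clear fitted curve, ranked by lower potency value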; note: potency is the fitted concentration of half-maximal effect); settings: qHTS
How it was run: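 Jurkat (Clone E6-1) cells, 5000/well in complete medium, exposed to compounds for 40 hr at 37C; intracellular ATP measured by CellTiter-Glo luminescence after 20 min at room temperature. AC50 from Hill fits.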

[3] = Cell Viability - Hek293 (AID 427;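 active = compounds whose dose-response curve shows a full or clear partial loss of cell viability, called from curve shape rather than a numeric limit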;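 note: potency is the fitted concentration of half-maximal effect; cells exposed to compound for 40 hours at 37 °C before reading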); settings: qHTS
How it was run: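 AC50 values derive from Hill-modelled concentration-response of ATP-based luminescence, normalized between DMSO-only and 100 uM tamoxifen controls. Cells were exposed in complete culture medium for 40 hr at 37 °C before detection.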

[4] = Cell Viability - HepG2 (AID 433; calls by dose curve;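 note: potency is the fitted concentration of half-maximal effect; potency for ATP loss meaning cytotoxicity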); settings: qHTS
How it was run: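 In this qHTS format, a 40 h, 37 °C compound incubation of HepG2 cells in complete medium precedes a 20 min CellTiter-Glo step at room temperature. Tamoxifen and doxorubicin serve as positive controls; Hill-equation fits yield AC50.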

[5] = Cell Viability - MRC5 (AID 434; calls by dose curve;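 note: potency is the fitted concentration of half-maximal effect; potency reflects cytotoxicity seen as loss of intracellular ATP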); settings: MRC5 lung fibroblast viability, qHTS
How it was run: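 qHTS cytotoxicity in human lung fibroblast MRC5 cells; 40 hr treatment, 37 °C; cellular ATP by luciferase luminescence; DMSO = 0%, 100 uM tamoxifen = 100% inhibition; Hill-fit AC50.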

[6] = Cell Viability - SK-N-SH (AID 435; calls by dose curve;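 note: potency is the fitted concentration of half-maximal effect; compound exposure lasted 40 h at 37 °C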); settings: SK-N-SH neuroblastoma cell viability qHTS
How it was run: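 Human neuroblastoma line, 40 h exposure at 37 °C, ATP quantified via luciferase luminescence; DMSO and 100 uM tamoxifen define 0 and 100% inhibition for AC50 fitting.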

[7] = molecular target: Mitogen-activated protein kinase 10 (Mus musculus) (UniProt Q61831); test: JNK3 AlphaScreen Assay (AID 530); settings: JNK3 lysate, c-Jun phosphorylation; series mostly up to 57.1 µM;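 note: kinase came from lysate of stimulated human HepG2 cells; signal reports phosphorylation of biotinylated GST-cJun 1-79 at Ser73 with 10 µM ATP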
How it was run: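 Compound titrations were preincubated 15 minutes at room temperature with substrate, antibody and pre-activated JNK3-containing HepG2 lysate. Reactions were started with 10 uM ATP and stopped with EDTA-containing bead buffer for AlphaScreen detection.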

[8] = Cell Viability - N2a (AID 540; active = well fitted curve in the direction sought with a large enough effect; an effect the other way counts as inactive or inconclusive; note: nearly all actives have a fitted effect of over 45% in size); settings: N2a mouse neuroblastoma cell viability; series mostly up to 92.2 µM
How it was run: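 Mouse neuroblastoma N2a cells, 1500/well, exposed to compounds 40 h at 37 °C in complete medium. Viability measured as cellular ATP by CellTiter-Glo luminescence; AC50 from Hill fits of concentration-response.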

[9] = Cell Viability - NIH 3T3 (AID 541; active = well fitted curve in the direction sought with a large enough effect; an effect the other way counts as inactive or inconclusive; note: nearly all actives have a fitted effect of over 25% in size); settings: NIH 3T3 cell viability, qHTS; series mostly up to 92.2 µM
How it was run: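 Mouse NIH 3T3 fibroblasts, 1000 cells/well, rested 5 hr at 37 °C, then exposed to compound for 40 hr at 37 °C in complete medium. Viability read as intracellular ATP by CellTiter-Glo luminescence; AC50 from Hill-equation fits of concentration-response data.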

[10] = Cell Viability - HUV-EC-C (AID 542; active = well fitted curve in the direction sought with a large enough effect; an effect the other way counts as inactive or inconclusive; note: nearly all actives have a fitted effect of over 35% in size); settings: HUV-EC-C endothelial cell viability, qHTS; series mostly up to 92.2 µM
How it was run: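 HUV-EC-C human vascular endothelial cells, 1000/well, exposed to compound for 40 hr at 37 °C in complete medium. Intracellular ATP was read by CellTiter-Glo luminescence. AC50 came from Hill-equation fits of concentration-response data.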

[11] = Cell Viability - H-4-II-E (AID 543; active = well fitted curve in the direction sought with a large enough effect; an effect the other way counts as inactive or inconclusive; note: nearly all actives have a fitted effect of over 35% in size); settings: H-4-II-E rat hepatoma viability; series mostly up to 92.2 µM
How it was run: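 Rat hepatoma H-4-II-E cells, 1500 per well, treated 40 h at 37 °C in complete medium. Cellular ATP read by CellTiter-Glo luminescence; AC50 from Hill fits of concentration-response.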

[12] = Cell Viability - SH-SY5Y (AID 544; active = well fitted curve in the direction sought with a large enough effect; an effect the other way counts as inactive or inconclusive; note: nearly all actives have a fitted effect of over 55% in size); settings: SH-SY5Y neuroblastoma cell viability; series mostly up to 92.2 µM
How it was run: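 SH-SY5Y human neuroblastoma cells (1500/well) incubated 5 h, then compound-treated 40 h at 37 °C in complete medium. Viability read as intracellular ATP by CellTiter-Glo luminescence after 20 min; AC50 from Hill-equation fits of qHTS concentration-response.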

[13] = Cell Viability - Renal Proximal Tubule (AID 545; active = well fitted curve in the direction sought with a large enough effect; an effect the other way counts as inactive or inconclusive; note: nearly all actives have a fitted effect of over 40% in size); settings: renal proximal tubule cells viability, primary cells of rat origin; series mostly up to 91.7 µM
How it was run: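 In this qHTS format, normal rat kidney-derived proximal tubule cells in complete culture medium receive compound titrations, then sit 40 hours at 37 °C before luciferase-based ATP quantitation; potency is reported as AC50 from concentration-response curves.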

[14] = Cell Viability - Mesenchymal (AID 546; active = well fitted curve in the direction sought with a large enough effect; an effect the other way counts as inactive or inconclusive;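 note: cells exposed to compound for 40 hours before reading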); settings: mesenchymal cells viability, qHTS; series mostly up to 91.7 µM
How it was run: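 AC50 values reflect the drop in intracellular ATP in a human kidney mesenchymal line derived from normal glomeruli. Treatment lasts 40 hr at 37 °C in complete medium, and the signal comes from CellTiter-Glo luminescence.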

[15] = AP1 Signaling Pathway (AID 357); settings: ME-180 AP-1-bla reporter, EGF-induced, beta-lactamase ratio, 5 h; series mostly up to 38 µM
How it was run: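 In this screen, ME-180 cells in Opti-MEM with 0.5% dialyzed FBS received EC50 EGF and compound titrations for 5 h. AP-1 reporter beta-lactamase was detected via CCF4 ratio, giving AC50 for positive and negative modulators.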

[16] = molecular target: Cytochrome P450 1A2 (Homo sapiens) (UniProt P05177); test: p450-cyp1a2 (AID 410; calls by dose curve); settings: recombinant CYP1A2, luciferin-ME demethylation, luminescence; series mostly up to 57 µM
How it was run: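 20nM CYP1A2 with 100uM Luciferin-ME (at Km) in 100mM KPO4; compound preincubated 10 min, NADPH regeneration added, 60 min at room temperature. Luciferin quantified by luminescence after detection reagent; normalized to 57 uM furafylline.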

[17] = NFAT Signaling Pathway (AID 444); settings: Jurkat NFAT-bla M1, carbachol, beta-lactamase ratio, 5 h; series mostly up to 17.2 µM;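 note: carbachol stimulus at about its EC50 of 1 µM final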
How it was run: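 Read-out: CCF4 FRET ratio (460 nm/530 nm) after 1 h RT dye loading, used for %activity and AC50 from titration series. Cells: Jurkat NFAT-β-lactamase/M1 line, treated with compound plus 1 uM carbachol for 5 h, 37 °C.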

[18] = Stat Signaling Pathway (AID 446); settings: ME-180 (cervical carcinoma) SIE beta-lactamase reporter, IL-6 stimulated, 5 h; series mostly up to 17.2 µM;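 note: ME-180 cervical cancer cells given 40 pM IL-6 alongside compound; SIE-controlled beta-lactamase reporter measured as 460/530 nm FRET emission ratio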
How it was run: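 IL-6/STAT signaling read in ME-180 cells via an SIE beta-lactamase reporter. Stimulus was 40 pM IL-6 (its AC50) for 5 hrs, so both activation and inhibition register.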

[19] = molecular target: Glucocorticoid receptor (Homo sapiens) (UniProt P04150); test: GR-GFP Redistribution (AID 450;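 active = compounds whose dose series gives a full or clear partial fitted curve of increased nuclear translocation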; note: potency is the fitted concentration of half-maximal effect); settings: U2OS GR-GFP nuclear translocation, laser cytometry, 2 h
[20] = molecular target: Glucocorticoid receptor (Homo sapiens) (UniProt P04150); test: GR-EFC Redistribution (AID 451; calls by dose curve; note: potency is the fitted concentration of half-maximal effect); settings: CHO-K1 GR-EFC translocation, beta-gal luminescence, 2 h
How it was run: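 Translocation of GR-ED fusion to nuclear EA restores b-gal, read by luminescence after 1 h room-temperature detection. Engineered CHO-K1 biosensor cells, 1,000/well, exposed 2 h at 37 C to titrations up to 46 uM final.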

Measured: Potency

Sequence of Cytochrome P450 1A2 (Homo sapiens) (P05177 whole entry, looked up): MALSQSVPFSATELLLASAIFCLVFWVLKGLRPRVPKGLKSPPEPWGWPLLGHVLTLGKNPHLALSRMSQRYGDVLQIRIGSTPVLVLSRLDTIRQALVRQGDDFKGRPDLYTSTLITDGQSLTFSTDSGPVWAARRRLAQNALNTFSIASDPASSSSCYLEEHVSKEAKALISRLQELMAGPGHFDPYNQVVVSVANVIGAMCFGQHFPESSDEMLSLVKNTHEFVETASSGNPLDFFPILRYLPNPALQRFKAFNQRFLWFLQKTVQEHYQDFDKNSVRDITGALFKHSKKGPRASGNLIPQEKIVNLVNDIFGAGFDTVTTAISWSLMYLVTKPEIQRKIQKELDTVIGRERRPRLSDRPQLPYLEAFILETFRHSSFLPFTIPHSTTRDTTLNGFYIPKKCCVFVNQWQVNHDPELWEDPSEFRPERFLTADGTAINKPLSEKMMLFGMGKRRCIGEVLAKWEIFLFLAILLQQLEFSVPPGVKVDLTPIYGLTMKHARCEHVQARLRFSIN
Sequence of Glucocorticoid receptor (Homo sapiens) (P04150 whole entry, looked up, the tested form may be a part): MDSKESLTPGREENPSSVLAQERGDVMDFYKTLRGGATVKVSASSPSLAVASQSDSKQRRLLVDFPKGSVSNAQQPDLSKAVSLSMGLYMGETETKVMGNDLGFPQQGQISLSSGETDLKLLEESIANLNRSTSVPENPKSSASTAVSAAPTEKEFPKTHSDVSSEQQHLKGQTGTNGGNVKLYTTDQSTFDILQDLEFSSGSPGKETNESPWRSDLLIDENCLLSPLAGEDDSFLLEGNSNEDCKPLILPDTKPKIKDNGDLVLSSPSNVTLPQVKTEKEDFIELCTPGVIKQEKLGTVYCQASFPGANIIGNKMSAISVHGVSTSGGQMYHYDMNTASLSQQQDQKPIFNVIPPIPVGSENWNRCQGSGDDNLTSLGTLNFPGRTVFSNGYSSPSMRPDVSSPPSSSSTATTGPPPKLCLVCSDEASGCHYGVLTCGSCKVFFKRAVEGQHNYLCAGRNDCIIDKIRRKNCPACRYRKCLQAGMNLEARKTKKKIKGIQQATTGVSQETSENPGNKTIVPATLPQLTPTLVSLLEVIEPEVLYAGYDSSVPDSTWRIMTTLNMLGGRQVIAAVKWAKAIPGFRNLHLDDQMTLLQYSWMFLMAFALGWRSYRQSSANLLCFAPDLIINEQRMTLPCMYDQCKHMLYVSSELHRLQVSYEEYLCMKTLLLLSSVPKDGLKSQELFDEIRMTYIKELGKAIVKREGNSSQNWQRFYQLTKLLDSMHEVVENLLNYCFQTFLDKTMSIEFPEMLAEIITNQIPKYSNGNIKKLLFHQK

COc1ccc(CCC(=O)c2c(O)cc(O[C@@H]3O[C@H](CO)[C@@H](O)[C@H](O)[C@H]3O[C@@H]3O[C@@H](C)[C@H](O)[C@@H](O)[C@H]3O)cc2O)cc1O
inactive: [1] > 92 µM | [2] > 92 µM | [3] > 92 µM | [4] > 92 µM | [5] > 92 µM | [6] > 92 µM | [7] | [8] | [9] | [10] | [11] | [12] | [13] | [14]

CCc1cccc2c3c([nH]c12)[C@@](CC)(CC(=O)O)OCC3
inactive: [15] | [16] | [17] | [18] | [7]

C=C1C[C@]23C[C@@]1(O)CC[C@H]2[C@@]12C=C[C@H](O)[C@@](C)(C(=O)O1)[C@H]2[C@@H]3C(=O)O
inactive: [1] > 92 µM | [2] > 92 µM | [3] > 92 µM | [4] > 92 µM | [5] > 92 µM | [6] > 92 µM | [7] | [8] | [9] | [10] | [11] | [12] | [13] | [14]

CCN1CCN(C(=O)N[C@@H](C(=O)N[C@@H]2C(=O)N3[C@@H]2SC(C)(C)[C@@H]3C(=O)O)c2ccccc2)C(=O)C1=O
inactive: [17] | [18]

C[C@]1(C2CCCC2)Cc2cc(OCC(=O)O)c(Cl)c(Cl)c2C1=O
inactive: [15] | [16] | [17] | [18] | [19] > 46 µM | [20] > 46 µM | [7]

CC(C)C[C@H](NC(=O)[C@@H]1O[C@H]1C(=O)O)C(=O)NCCCCN=C(N)N
inactive: [15] | [16] | [17] | [18] | [19] > 46 µM and > 20.6 µM | [20] > 46 µM | [7]
